Measurements: PubChem BioAssay (NCI)
This is part of a sample that, as a whole, favours compounds with a hit. Of some 79,000 tested, about 15% had one in any assay. Unmarked numbers belong to inactive results. The source made the active and inactive calls. Cut-off read from the data, not from the text of the source: active = growth inhibition above about 70%; inactive = the rest.

Experiments:
[1] = NCI Yeast Anticancer Drug Screen. Data for the rad50 strain (AID 155);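 note: 0% = growth of vehicle-only cultures of the same strain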; details: S. cerevisiae rad50 strain growth inhibition; at 50.0 µM; stronger effect = higher value
Outline: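 Cells are treated with compound, grown, and their growth is then scored against vehicle-only cultures of the same repair-deficient yeast strain.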

[2] = NCI Yeast Anticancer Drug Screen. Data for the mec2-1 strain (AID 157); details: S. cerevisiae mec2-1 strain, at 50.0 µM, stronger effect = higher value
Outline: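 Growth inhibition is read against vehicle-treated controls after compound exposure of the mec2-1 yeast strain, which is defective in DNA damage repair or cell cycle control.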

[3] = NCI Yeast Anticancer Drug Screen. Data for the sgs1 mgt1 strain (AID 161);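 note: 0% = growth of cultures given vehicle only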; details: S. cerevisiae sgs1 mgt1 strain, at 50.0 µM, stronger effect = higher value
Outline: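 Percent growth inhibition was derived by comparing compound-exposed mutant yeast with vehicle-exposed cultures. The strain carries alterations in DNA damage repair.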

[4] = NCI Yeast Anticancer Drug Screen. Data for the cln2 rad14 strain (AID 165);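 note: 0% = growth equal to vehicle treated cultures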; details: S. cerevisiae cln2 rad14 strain, at 50.0 µM, stronger effect = higher value
Outline: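 Growth inhibition, relative to vehicle-treated controls, is the read-out. The test organism is a yeast strain with defined genetic alterations, cln2 rad14.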

[5] = NCI Yeast Anticancer Drug Screen. Data for the bub3 strain (AID 167); details: S. cerevisiae bub3 mutant strain, at 50.0 µM, stronger effect = higher value
Outline: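 Part of a panel of yeast mutants defective in DNA damage repair or cell cycle regulation. Each strain is grown with compound, and inhibition is calculated relative to solvent-treated cultures.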

[6] = NCI Yeast Anticancer Drug Screen. Data for the mlh1 rad18 strain (AID 175); details: S. cerevisiae mlh1 rad18 strain growth inhibition; at 50.0 µM; stronger effect = higher value
Outline: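 Cells of a genetically altered yeast strain, deficient in DNA damage repair, were treated with compound. Their growth was then compared with that of vehicle-treated cultures to give inhibition.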

Cc1cc(=O)[nH]c(NNC(C#N)c2ccccc2O)n1 (stereo unspecified)
growth inhibition [1]: -19.3%
growth inhibition [2]: -27.9%
growth inhibition [3]: -22.1%
growth inhibition [4]: -12%
growth inhibition [5]: 1.5%
growth inhibition [6]: -34.8%

COc1ccc(Cl)cc1NC(=O)O/N=C(\Cl)C(C)C
growth inhibition [1]: -3.65%
growth inhibition [2]: 7.55%
growth inhibition [3]: 10.9%
growth inhibition [4]: 16.2%
growth inhibition [5]: 24.9%
growth inhibition [6]: -74.3%

C[Si](C)(OCCS(=O)(=O)O)C1(Cc2cccc3ccccc23)S(=O)(=O)OCCOS1(=O)=O
growth inhibition [1]: 13.6%
growth inhibition [2]: -9.55%
growth inhibition [3]: 2.6%
growth inhibition [4]: 18.1%
growth inhibition [5]: 13.1%
growth inhibition [6]: 17.2%

CCCCN=C=C(c1ccccc1)c1ccccc1
growth inhibition [1]: 22%
growth inhibition [2]: 12.5%
growth inhibition [3]: -0.85%
growth inhibition [4]: -35.8%
growth inhibition [5]: -7.75%
growth inhibition [6]: -15.1%

COc1ccc(S(=O)(=O)N/N=C/c2cc(I)cc([N+](=O)[O-])c2O)cc1OC
growth inhibition [1]: 35%
growth inhibition [2]: 22.1%
growth inhibition [3]: 17.1%
growth inhibition [4]: 4.95%
growth inhibition [5]: -3.75%
growth inhibition [6]: 38%

CCCC1c2c(ccc3ccccc23)Oc2ccc3ccccc3c21
growth inhibition [1]: -36.1%
growth inhibition [2]: 2.4%
growth inhibition [3]: -19.6%
growth inhibition [4]: -2%
growth inhibition [5]: -13.7%
growth inhibition [6]: -1.35%

Cn1nc(-c2ccc(Cl)c(Cl)c2)[n+]([O-])c2c(=O)n(C)c(=O)nc1-2
growth inhibition [1]: 88.8% (active)
growth inhibition [2]: 92.1% (active)
growth inhibition [3]: 88.8% (active)
growth inhibition [4]: 89% (active)
growth inhibition [5]: 85.3% (active)
growth inhibition [6]: 91.3% (active)

Brc1ccc(N=N/C(=N/Nc2ccccc2)c2ccc(/C=N/Nc3ccccc3)cc2)cc1
growth inhibition [1]: 45.8%
growth inhibition [2]: 24.4%
growth inhibition [3]: 14.6%
growth inhibition [4]: 29.2%
growth inhibition [5]: 15%
growth inhibition [6]: 34.4%

COc1cc(Cc2cc(OC)c(OC)c(OC)c2)ccc1O
growth inhibition [1]: -23.4%
growth inhibition [2]: -8.5%
growth inhibition [3]: -8.5%
growth inhibition [4]: -2.6%
growth inhibition [5]: 19.1%
growth inhibition [6]: 9.5%

O=C(O)/C(=C\c1ccncc1)c1cccc2ccccc12
growth inhibition [1]: 0.85%
growth inhibition [2]: -12%
growth inhibition [3]: -37.4%
growth inhibition [4]: -24.9%
growth inhibition [5]: -32%
growth inhibition [6]: -9.65%

O=[N+]([O-])c1ccc(-c2nc3ncncc3[nH]2)cc1
growth inhibition [1]: 13.2%
growth inhibition [2]: -3.25%
growth inhibition [3]: -0.75%
growth inhibition [4]: 13.1%
growth inhibition [5]: 5.05%
growth inhibition [6]: 7.25%

O=C1OC(c2ccccc2)=C/C1=C/c1ccc(Cl)cc1
growth inhibition [1]: -1.2%
growth inhibition [2]: -17.6%
growth inhibition [3]: -6.65%
growth inhibition [4]: -6.2%
growth inhibition [5]: -7.3%
growth inhibition [6]: -8.3%

CCOC(=O)CN1C(=O)CSC1=S
growth inhibition [1]: 42%
growth inhibition [2]: -3.85%
growth inhibition [3]: 24.3%
growth inhibition [4]: 22.4%
growth inhibition [5]: 61.4%
growth inhibition [6]: 31.1%

O=C(c1ccccc1)C(c1ccccc1)(c1ccccc1)c1ccccc1
growth inhibition [1]: -4.1%
growth inhibition [2]: 6.2%
growth inhibition [3]: -17.3%
growth inhibition [4]: -30%
growth inhibition [5]: -10.2%
growth inhibition [6]: 24.1%

O=S(=O)(O)c1ccc2cc(O)ccc2c1
growth inhibition [1]: 35.7%
growth inhibition [2]: 14.6%
growth inhibition [3]: 13.8%
growth inhibition [4]: 14.5%
growth inhibition [5]: 20.8%
growth inhibition [6]: 28.4%

CC(=O)OC1COC(NC(=O)N(CCCl)N=O)C(OC(C)=O)C1OC(C)=O (stereo unspecified)
growth inhibition [1]: 6.25%
growth inhibition [2]: 7.55%
growth inhibition [3]: -25.8%
growth inhibition [4]: -11.2%
growth inhibition [5]: -31.2%
growth inhibition [6]: 48.8%

CC(Cl)C(=O)N(C)c1ccccc1 (stereo unspecified)
growth inhibition [1]: 3.6%
growth inhibition [2]: -14.8%
growth inhibition [3]: -2.9%
growth inhibition [4]: -16%
growth inhibition [5]: -14.8%
growth inhibition [6]: -14.1%

O=C(O)c1ccc2c3ccc(C(=O)O)c4c(C(=O)O)ccc(c5ccc(C(=O)O)c1c25)c43
growth inhibition [1]: -21.1%
growth inhibition [2]: -33.5%
growth inhibition [3]: -17.5%
growth inhibition [4]: -0.25%
growth inhibition [5]: -19.6%
growth inhibition [6]: -19.1%

c1ccc(N2CCN(C(c3cccs3)N3CCN(c4ccccc4)CC3)CC2)cc1
growth inhibition [1]: 7.35%
growth inhibition [2]: 8.9%
growth inhibition [3]: 0.8%
growth inhibition [4]: -4.15%
growth inhibition [5]: -5.5%
growth inhibition [6]: 19.1%

CC(=O)Nc1ccc(/C=C/c2ccc(N=C=S)c(S(=O)(=O)O)c2)c(S(=O)(=O)O)c1
growth inhibition [1]: 9.5%
growth inhibition [2]: -4.4%
growth inhibition [3]: -19%
growth inhibition [4]: 10.1%
growth inhibition [5]: 1.4%
growth inhibition [6]: -13.5%

Cc1cccc(-n2c(C)nc3[nH]cc(C)c3c2=N)c1
growth inhibition [1]: 0.15%
growth inhibition [2]: 0.65%
growth inhibition [3]: 2.05%
growth inhibition [4]: -21.9%
growth inhibition [5]: 0.55%
growth inhibition [6]: 11.1%

CCCCCCCCCCC1OCC(C)(C)CO1
growth inhibition [1]: 10.3%
growth inhibition [2]: -12.2%
growth inhibition [3]: 17.4%
growth inhibition [4]: -7.5%
growth inhibition [5]: 1.65%
growth inhibition [6]: 11.4%

Cc1c(C)c(C)c(CCl)c(CCl)c1C
growth inhibition [1]: 36.1%
growth inhibition [2]: 16.9%
growth inhibition [3]: 31.9%
growth inhibition [4]: 10.4%
growth inhibition [5]: 8.3%
growth inhibition [6]: 24.6%

CC1=Nc2nc(=NCCCN(C)C)nc3cccc(n23)N1
growth inhibition [1]: 7.6%
growth inhibition [2]: -1.35%
growth inhibition [3]: 7.65%
growth inhibition [4]: 11.2%
growth inhibition [5]: 6.4%
growth inhibition [6]: 4%

O=C(O)CCCCc1ccc2ccccc2c1
growth inhibition [1]: 4%
growth inhibition [2]: 15.4%
growth inhibition [3]: 16.4%
growth inhibition [4]: 29.2%
growth inhibition [5]: 5.95%
growth inhibition [6]: 26.8%

CC(C)(C(=O)c1cccnc1)c1cccnc1
growth inhibition [1]: 4.25%
growth inhibition [2]: -9.25%
growth inhibition [3]: 17.1%
growth inhibition [4]: 2.3%
growth inhibition [5]: 17.1%
growth inhibition [6]: 12.7%

N#CC(C#N)=CC(C#N)C#N
growth inhibition [1]: -10%
growth inhibition [2]: -4.3%
growth inhibition [3]: -12.2%
growth inhibition [4]: -65.1%
growth inhibition [5]: 5.1%
growth inhibition [6]: -11.7%

COc1ccc(-c2c(O)c3cccc(-c4ccccc4)c3oc2=O)cc1
growth inhibition [1]: 2.7%
growth inhibition [2]: 6.7%
growth inhibition [3]: -2.9%
growth inhibition [4]: 2.95%
growth inhibition [5]: 15%
growth inhibition [6]: 7.5%

COc1ccc(C(=O)N/N=C/c2c(C)n(C)n(-c3ccccc3)c2=O)cc1
growth inhibition [1]: -54.1%
growth inhibition [2]: -18.6%
growth inhibition [3]: -61.2%
growth inhibition [4]: -6.45%
growth inhibition [5]: -52.5%
growth inhibition [6]: -48.5%

CC(=O)Nc1ccc(Br)cc1
growth inhibition [1]: 0.85%
growth inhibition [2]: -5.6%
growth inhibition [3]: -18.4%
growth inhibition [4]: -34%
growth inhibition [5]: -17.1%
growth inhibition [6]: 0.1%

O=C(O)c1ccc(NC(=S)Nc2ccc(C(=O)O)cc2)cc1
growth inhibition [1]: -13.5%
growth inhibition [2]: -0.15%
growth inhibition [3]: 19.9%
growth inhibition [4]: -7.4%
growth inhibition [5]: -6.15%
growth inhibition [6]: -22.9%

O=C(Nc1ccc2c(O)c(N=Nc3ccc(N=Nc4ccc(S(=O)(=O)O)cc4)cc3)c(S(=O)(=O)O)cc2c1)c1ccccc1
growth inhibition [1]: 18.9%
growth inhibition [2]: -5.8%
growth inhibition [3]: 2.9%
growth inhibition [4]: -9.1%
growth inhibition [5]: 8.8%
growth inhibition [6]: 14.7%

CCCOC(C)OCCC#CCC(C)OC(=O)CC(Cl)(Cl)Cl (stereo unspecified)
growth inhibition [1]: -13.8%
growth inhibition [2]: -21.4%
growth inhibition [3]: 10.7%
growth inhibition [4]: -5.35%
growth inhibition [5]: -16.1%
growth inhibition [6]: -9.35%

CCCC(=O)Nc1cccc(C(F)(F)F)c1
growth inhibition [1]: 7.65%
growth inhibition [2]: 19.6%
growth inhibition [3]: -11.4%
growth inhibition [4]: 22.5%
growth inhibition [5]: 26.9%
growth inhibition [6]: 28.6%

Nc1cccc(Br)n1
growth inhibition [1]: 16.1%
growth inhibition [2]: -4.9%
growth inhibition [3]: 0.45%
growth inhibition [4]: -51.7%
growth inhibition [5]: 7.1%
growth inhibition [6]: 4.9%

CCOc1ccc(Cc2ccc3c(c2)OCO3)cc1C
growth inhibition [1]: -17.2%
growth inhibition [2]: -13.3%
growth inhibition [3]: -7.55%
growth inhibition [4]: -13.2%
growth inhibition [5]: -2.1%
growth inhibition [6]: 2.2%

CCOc1cc(/C=N/NC(=O)N(c2ccccc2)c2ccccc2)ccc1O
growth inhibition [1]: 4.25%
growth inhibition [2]: -8.6%
growth inhibition [3]: 25.6%
growth inhibition [4]: 12.8%
growth inhibition [5]: 24.6%
growth inhibition [6]: 7.35%

CCC(=O)Oc1ccc(OCc2ccccc2)cc1
growth inhibition [1]: -28.3%
growth inhibition [2]: -57.8%
growth inhibition [3]: -31.4%
growth inhibition [4]: -4%
growth inhibition [5]: -16.9%
growth inhibition [6]: -25.9%

COC1=C(c2c[nH]c3ccc(CC=C(C)C)cc23)C(=O)C(OC)=C(c2c[nH]c3ccc(CC=C(C)C)cc23)C1=O
growth inhibition [1]: 30.5%
growth inhibition [2]: 6.5%
growth inhibition [3]: 13.6%
growth inhibition [4]: 19.4%
growth inhibition [5]: -1.1%
growth inhibition [6]: 29.6%

CNCC(OC)OC
growth inhibition [1]: 5.3%
growth inhibition [2]: -29.8%
growth inhibition [3]: 4.85%
growth inhibition [4]: 16.1%
growth inhibition [5]: 0%
growth inhibition [6]: 11.2%

[B-][N+]1(C)CC[N+]([B-])(C)CC1 (stereo unspecified)
growth inhibition [1]: -0.6%
growth inhibition [2]: 5.8%
growth inhibition [3]: -7%
growth inhibition [4]: 16.1%
growth inhibition [5]: -5.65%
growth inhibition [6]: -11.6%
